Screens (PubChem BioAssay)
The sample as a whole holds a higher share of hits than the screen did.
aSyn UTR act: Activators via SNCA 5'UTR binding, MLPCN. hit rate 7.1% among 300,000. activity score, % (tested at 7.5 µM), hits read low. alpha-synuclein 5'UTR reporter, activators screen; in the data active = activity score below about -60%
Active calls of the source: *.

SMILES	aSyn UTR act
Cc1ccc(NC(=O)/C(C#N)=C/c2cccs2)c(C)c1	-168.8*
CN(C)c1oc(-c2ccc(OCc3ccccc3)cc2)nc1C#N	-109.2*
O=C(NCCC1=CCCCC1)c1ccc(Br)o1	-82.8*
O=C(NCCc1ccc(F)cc1)c1ccc2c(=O)n3c(nc2c1)CCC3	-71.1*
c1ccc(-c2n[nH]c(-c3ccccn3)n2)nc1	-62.6*
COc1ccc(CNC(=O)c2ccc(N3CCCC3=O)cc2)cc1	-71.0*
Cc1cc(C)nc(SCC2COc3ccccc3O2)n1 (stereo unspecified)	-70.8*
Cc1ccc2nsnc2c1NC(=O)c1ccc([N+](=O)[O-])o1	-173.5*
CCCC(=O)N1CCN(c2nc3ccc(Cl)cc3s2)CC1	-139.0*
COc1ccc(O)c(C(=O)CC(=O)c2ccccc2C)c1	-99.6*
C=CCn1c(=S)[nH]c2cc(-c3ccccc3)sc2c1=O	-76.9*
O=C(c1nn2c(C(F)(F)F)cc(-c3cccs3)nc2c1Br)N1CCCc2ccccc21	82.2
CCOC(=O)c1sc(-c2cccs2)nc1C	-64.6*
c1ccc(-c2csc(-c3ccncc3)n2)cc1	-73.7*
Cc1cc2oc3cc(NCCC4CCCN4C)ccc3c(=O)c2cc1C (stereo unspecified)	-184.2*
O=C(c1ccccc1)c1ccc(N2CCOCC2)c(F)c1	-144.8*
CCOc1cccc(C(=O)NC2CCCCC2)c1	-67.5*
COc1ccc(CC(=O)NCc2ccccc2)cc1	-154.2*
C/C(=N\NC(=O)c1ccccc1)c1ccccc1Br	-101.7*
Cc1ccsc1/C=N/NC(=O)C(=O)NCC(C)C	-76.5*
C=C(C)CNC(=S)N/N=C(\C)c1ccc(Cl)s1	-70.2*
NC(=S)Nc1cccc2cc3ccccc3cc12	-101.0*
O=C(Nc1nnc(SCc2ccccc2)s1)C1=COCCO1	-71.7*
O=C(CC(SCc1ccco1)c1ccc(O)cc1)c1cccs1 (stereo unspecified)	-167.9*
c1cncc(-c2noc(CC3CCCCC3)n2)c1	-87.3*
SMILES	aSyn UTR act
CCOc1ccc(N/C=C/C(=O)c2ccc(OC)c(OC)c2)cc1	-175.4*
O=C(c1ccc(-c2nnc(-c3ccccc3)o2)cc1)N1CCCCCC1	-67.7*
Cc1cccc(N=C2NN=C(c3ccccc3F)CS2)c1C	-101.7*
O=c1c(Cl)c(NCCCO)cnn1-c1nc2ccccc2[nH]1	-232.0*
Cc1ccc(N/N=C2\CS(=O)(=O)N(C)c3ccsc32)cc1	-149.3*
O=c1[nH]nc(SCc2nc3ccccc3s2)n1C1CC1	-144.4*
O=C(N/N=C\c1ccc(Cl)s1)C1COc2ccccc2O1 (stereo unspecified)	-66.7*
COc1ccc2c(c1)CC/C2=N\OC(=O)c1cccc(C)c1	-229.7*
Clc1cccc(Cl)c1COn1nnc2ccccc21	-149.1*
C/C(=N/NC(=O)c1ccc2c(c1)OCO2)c1ccc(Br)s1	-88.6*
CC(=O)c1cccc(NC(=S)NC(=O)c2cccc(C)c2)c1	-145.2*
Nc1c(-c2ccccc2)cnc2cc(-c3ccccc3)nn12	-121.1*
O=C(NCc1ccccc1)c1c(Cl)nc(Cl)c(Cl)c1Cl	99.2
CCC(C)c1ccc(NC(=O)Nc2cnccn2)cc1 (stereo unspecified)	-188.1*
CCOC(=O)c1c(NC(=O)CSc2nc3ccccc3o2)sc(C(C)=O)c1C	-62.8*
NS(=O)(=O)c1ccc(N/C=C\C(=O)c2ccc(F)cc2)cc1	-118.4*
COc1ccc2oc(C(=O)OCC(=O)/C(C#N)=C(\C)N)c(C)c2c1	-81.3*
COc1ccc(C(=O)Nc2ccc(/C(C)=N/NC(=O)c3ccncc3)cc2)cc1	-107.6*
Cc1cc(NC(=O)c2ccc3nc(C)sc3c2)no1	-122.8*
O=C(COc1ccc(C(=O)c2ccccc2)cc1)NCc1ccc(F)cc1	112.5
Cc1[nH]c(=O)c(C(=O)/C=C/c2ccccc2F)c2c1CCCC2	-363.9*
O=C(Cc1ccc(Cl)cc1)Nc1ccc(Br)cn1	-66.0*
CC(=O)Nc1ccc(N2N=C(C)C(N=Nc3ccccc3)C2=O)cc1 (stereo unspecified)	-98.5*
O=[N+]([O-])c1ccc2oc(-c3ccccc3)nc2c1	-236.1*
C=CCNc1nc(-c2ccc([N+](=O)[O-])cc2)cs1	-182.2*
SMILES	aSyn UTR act
O=C(CSc1nc2ccccc2o1)Nc1nc(-c2ccccc2)cs1	-111.3*
Cc1ccsc1/C=N/NC(=O)Nc1ccccc1	-162.1*
CCCCSc1nc2c(cnn2-c2ccccc2)c(=O)n1N	-118.9*
Cc1cc(C)c2oc(-c3cccc(N)c3)nc2c1	-131.9*
COc1ccc(C2Nc3ccccc3C(=O)N2c2ccccc2)cc1CN1CCOCC1 (stereo unspecified)	-69.8*
CCOC(=O)c1c(C)[nH]c(C(=O)C(C)Sc2ccc(Cl)cc2)c1C (stereo unspecified)	-97.4*
CCC(C)N1CC(O)=C(c2nc3ccccc3[nH]2)C1=N (stereo unspecified)	-79.6*
Cc1nc(S(=O)(=O)N(C)Cc2ccccc2)c(C#N)c(C)c1Cl	-117.8*
Cc1ccc(-c2cc(C(=O)Nc3nn[nH]n3)c3ccccc3n2)cc1	-69.0*
CCOc1cccc(C=Nc2cc(C)cc(C)c2O)c1O	-84.5*
Clc1ccc(Cl)c(-c2nc(-c3ccncc3)no2)c1	-130.9*
COC(=O)c1cnc(Oc2ccc(NC(=O)NC(=O)c3c(OC)cccc3OC)cc2)cc1C(F)(F)F	74.5
CC(=O)Nc1ccccc1C(=O)C(=O)Nc1ccc(C)c(F)c1	-264.2*
Cc1cc(N2CCOCC2)ccc1/C=C1\SC(=O)N(C(C)C)C1=O	-114.6*
Cc1ccccc1OCC(=O)O/N=C(\N)c1ccncc1	-102.7*
Cc1c(NC(=O)Nc2cccs2)cccc1[N+](=O)[O-]	-70.8*
Cc1ccc(C)c(NC(=O)c2cc3ccccc3o2)c1	-171.6*
CC(=O)Nc1ccc2nc(SCC(=O)Nc3ccc(N4CCOCC4)c(Cl)c3)sc2c1	-142.4*
CC1C(O)=C(c2nc3ccccc3[nH]2)C(=N)N1c1ccccc1 (stereo unspecified)	-131.1*
CC(C)c1ccc(NC(=S)NN2CCOCC2)cc1	-135.0*
C/C(=N\NC(=O)c1ccc2c(c1)OCO2)c1ccc(O)cc1	-64.5*
CCOc1ccc(NC(=O)c2ccc(NC(=O)COC(=O)Cc3ccc(OC)cc3)cc2)cc1	-93.3*
Cc1ccc2nc(-c3ccc(SCC(=O)Nc4nc(C)cs4)nc3)[nH]c2c1	-246.5*
O=[N+]([O-])c1ccc(N2CCN(c3ccccc3)CC2)cc1	-79.6*
COc1ccc(-c2csc(NC(=O)C3=NN(c4ccccc4)C(=O)CC3)n2)cc1	-85.9*
SMILES	aSyn UTR act
CCNc1nc(N)nc(Oc2ccc(C(=O)OC)cc2)n1	-71.2*
c1ccc(Nc2cccc(Nc3ccccc3)c2)cc1	-86.0*
COc1ccc(OS(=O)(=O)Cc2ccccc2)cc1	-103.5*
C=C(C)CNC(=S)N/N=C/c1ccc(N2CCOCC2)cc1	-64.3*
CSc1ccccc1-c1nnc(-c2ccc(Cl)cc2Cl)o1	-109.4*
COc1cccc(-c2cc(C(=O)NCC3CCCO3)on2)c1 (stereo unspecified)	-63.9*
CCN(CC1CCCO1)C(=O)c1cc(COc2cc(C)c(Cl)c(C)c2)on1 (stereo unspecified)	-129.0*
c1nc(Nc2ccc(N3CCOCC3)cc2)c2ccsc2n1	-63.2*
CCCc1c(C)c2ccc(OCC(C)=O)cc2oc1=O	-143.2*
C/C(=N\NC(=O)c1ccccc1F)c1ccc(C#N)cc1	-63.5*
CN(C)c1ccc(N=C/C=C2\N(C)c3ccccc3C2(C)C)cc1	-114.4*
Cc1occc1C(=O)N/N=C/C=C/c1ccc(N(C)C)cc1	-129.2*
O=C1C(CSCc2ccccc2)NC(=S)N1c1ccccc1 (stereo unspecified)	-67.8*
O=C(COc1ccccc1)Nc1ccccc1Cl	-164.7*
O=C1/C(=C/c2ccccc2)CCC1C1CCCC1 (stereo unspecified)	-73.3*
CCNc1nc(Oc2ccc(C#N)cc2)cc(C(F)(F)F)n1	58.9
COC(=O)CCc1sc(Nc2ccccc2)nc1-c1ccc(OC)cc1	-62.0*
COc1cccc2oc3ccc(C#Cc4ccccn4)cc3c(=O)c12	-71.0*
